Among all 5,500 compounds or so, about 2,000 (36%) were called active. About 18% were inconclusive and are not listed. Cut-off read from the data, not from the text of the source: active = normalized growth mostly below about 0.91 (no sharp cut-off); inconclusive = no clear call, values can overlap the other calls; inactive = mostly above about 0.92. This is one part of the list.
Assay: chemical genetic growth profiling, strain panel (AID 1159580);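 note: tested at 20 µM; growth read once vehicle control cultures reached saturation at 30 °C; 1 = growth at the plate median or of vehicle wells; lower values mean less growth of the strain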
Conditions: growth OD

Measured: normalized growth

COC(=O)c1ccc2c(c1)N(C)S(=O)(=O)CC2=O
inactive: S. cerevisiae deletion strains, locus YBR229C, strain ROT2, active compounds read low 0.998 | S. cerevisiae deletion strains, locus YDL101C, strain DUN1, active compounds read low 0.964 | S. cerevisiae deletion strains, locus YDR150W, strain NUM1, active compounds read low 0.997 | S. cerevisiae deletion strains, locus YEL061C, strain CIN8, active compounds read low 0.975 | S. cerevisiae deletion strains, locus YGR078C, strain PAC10, active compounds read low 1 | S. cerevisiae deletion strains, locus YHR030C, strain SLT2, active compounds read low 0.994 | S. cerevisiae deletion strains, locus YHR087W, strain rtc3, active compounds read low 1 | S. cerevisiae deletion strains, locus YJR043C, strain POL32, active compounds read low 1.02 | S. cerevisiae deletion strains, locus YJR075W, strain HOC1, active compounds read low 1.01 | S. cerevisiae deletion strains, locus YLR039C, strain RIC1, active compounds read low 0.989 | S. cerevisiae deletion strains, locus YLR058C, strain SHM2 (second series), active compounds read low 1.01 | S. cerevisiae deletion strains, locus YLR085C, strain ARP6, active compounds read low 0.853 | S. cerevisiae deletion strains, locus YLR262C, strain YPT6, active compounds read low 0.998 | S. cerevisiae deletion strains, locus YML094W, strain GIM5, active compounds read low 1 | S. cerevisiae deletion strains, locus YMR219W, strain ESC1, active compounds read low 0.996 | S. cerevisiae deletion strains, locus YMR263W, strain SAP30, active compounds read low 0.994 | S. cerevisiae deletion strains, locus YMR307W, strain GAS1, active compounds read low 0.872 | S. cerevisiae deletion strains, locus YNL128W, strain TEP1, active compounds read low 1.01 | S. cerevisiae deletion strains, locus YNL153C, strain GIM3, active compounds read low 0.932 | S. cerevisiae deletion strains, locus YNL298W, strain CLA4 (second series), active compounds read low 0.987 | S. cerevisiae deletion strains, locus YNL322C, strain KRE1, active compounds read low 0.993 | S. cerevisiae deletion strains, locus YNR030W, strain Alg12, active compounds read low 0.987 | S. cerevisiae deletion strains, locus YPL055C, strain LGE1, active compounds read low 0.99 | S. cerevisiae deletion strains, locus YPL241C, strain CIN2, active compounds read low 0.936 | S. cerevisiae deletion strains, locus YPR135W, strain CTF4, active compounds read low 1.03 | S. cerevisiae strains, strain wild type, active compounds read low 1.01

Reference: PubChem BioAssay AID1159580 (chemical genetic matrix, 2015)
